Assay outcomes: PubChem BioAssay, several laboratories
A selection: hits, their analogues and other compounds. The true share with any hit is near 1.6%.
V-ATPase pHluor: regulators of yeast V-ATPase proton pumping, primary screen, pHLuorin cytosolic pH fluorescence. response, % at 10 µM. 350,000 compounds, 0.37% hits. AID 504577, 2011. S. cerevisiae; in the data active = response mostly above about 7.3%, no sharp cut-off; inactive = mostly below about 5.4%; also: actives read high
PERK inhibitor: block of dimerizer-induced PERK translation repression, primary screen, PERK inhibitor project, CHO PERK-DD cells, SEAP luminescence, HTS | inhibition, % at 5.6 µM | CHO PERK-DD fusion, SEAP luminescence translation reporter | 220,000 compounds, 0.17% hits | Eukaryotic translation initiation factor 2-alpha kinase 3 (Homo sapiens), Q9NZJ5;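 active = inhibition above the mean inhibition of all tested compounds plus 3 SD, set separately per screening campaign, cut at about 2.9% in these data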;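 also: PERK kinase domain activated by AP20187 dimerizer at 100 nM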
NALP1 yeast inh: NALP1 inflammasome inhibitors in reconstituted yeast, colorimetric, S. cerevisiae, triplicate retest. S. cerevisiae NALP1/ASC/caspase-1 growth, X-gal OD620, 72 h. inhibition, % at 10 µM. AID 2071, 2009. 280,000 compounds, 0.61% hits; in the data active = inhibition mostly above about 24%, no sharp cut-off; inactive = mostly below about 32%
NLRP3 yeast inh: NALP3 inflammasome inhibitors in reconstituted yeast, primary screen, luminescence, uHTS; Yeast reconstituted NLRP3/ASC/caspase-1, beta-gal luminescence, 24 h; inhibition, % at 10 µM; 330,000 compounds, 0.39% hits; AID 2825, 2010;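 active = inhibition of 50% or more; inactive = inhibition below 50%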
CR mimetic SO: reduction of superoxide in aged yeast, primary screen, HTS; AID 2690, 2010; 330,000 compounds, 0.18% hits; superoxide response (% of plate mean), % at 10 µM; S. cerevisiae aged cells, superoxide DHE fluorescence; stronger effect = lower value;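 active = superoxide response under a set limit, about three screen SD below normal, cut at about 65% in these data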;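 also: yeast aged for seven days with compound at 30 °C before DHE staining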
Rce1 inhib: yeast Rce1p protease inhibitors, primary screen, biochemical, fluorescence, cell-free homogeneous; yeast membranes, quenched prenylated peptide cleavage fluorescence; calls only; 290,000 compounds, 0.27% hits; AID 2563, 2010;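 active = fall in fluorescence gain of 50% or more versus controls, with final raw signal at or below 3038400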
NALP3 confirm: NALP3 inhibitors retested in yeast, confirmation, luminescence, single concentration | shares compounds with NLRP3 yeast inh | yeast expressing human NALP3 | inhibition, % at 10 µM | 1,300 compounds, 81% hits | AID 435006, 2010; in the data active = inhibition above about 48%
Casp1-ASC yeast: CASP1-PYCARD signaling inhibition in yeast, confirmatory test, counterassay for NLRP3 inhibitor program, one-dose. shares compounds with NLRP3 yeast inh. yeast expressing Caspase-1-ASC, luminescence counter screen. inhibition, % at 10 µM. 1,000 compounds, 66% hits. AID 488784, 2010
NALP3 retest: NALP3 inhibitors in yeast, repeat test, confirmation, luminescence, single concentration, retest; shares compounds with NLRP3 yeast inh; yeast expressing human NALP3, luminescence read-out; inhibition, % at 10 µM; 1,000 compounds, 53% hits; AID 488794, 2010
Large screens that a line does not name were inactive (follow-up assays come after a bar, where shown). Rule as the data show it, unless noted: active = inhibition above about 50%; inactive = the rest.

Cc1ccc(C)c(S(=O)(=O)N(C)Cc2cccs2)c1	none (no result: PERK inhibitor, NALP1 yeast inh, Rce1 inhib)
Cc1c(CN(C)C(=O)C2CCC(=O)N(Cc3ccccc3F)C2)[nH]c2ccccc12 (stereo unspecified)	none (no result: PERK inhibitor, NALP1 yeast inh, NLRP3 yeast inh, CR mimetic SO, Rce1 inhib)
CN(C)/N=C/c1ccc(Sc2ccc([N+](=O)[O-])cc2[N+](=O)[O-])o1	NLRP3 yeast inh 53.9 | NALP3 confirm inactive
Nc1nc(-c2ccc(Oc3ccccc3)cc2)cs1	NALP1 yeast inh 98, NLRP3 yeast inh 97 (no result: PERK inhibitor) | NALP3 confirm 57 | Casp1-ASC yeast 99 | NALP3 retest 99
c1cc(-c2cc3cc4c(cc3cn2)OCO4)cs1	NLRP3 yeast inh 57 (no result: PERK inhibitor, NALP1 yeast inh, Rce1 inhib) | NALP3 confirm 51 | Casp1-ASC yeast inactive | NALP3 retest inactive
CCCCCCCCCCCCCCCC[n+]1cccc(C(=O)N(CC)CC)c1	NALP1 yeast inh 71, NLRP3 yeast inh 63 | NALP3 confirm 73 | Casp1-ASC yeast 72 | NALP3 retest 68
COc1ccccc1N1CCN(C(=O)C(C)NC(=O)c2ccco2)CC1 (stereo unspecified)	none (no result: PERK inhibitor, NALP1 yeast inh, Rce1 inhib)
CCOC(=O)c1sc(=S)n(-c2ccccc2Cl)c1C	none
C[C@H](CO)N1C[C@H](C)[C@H](CN(C)C(=O)Cc2cccnc2)Oc2ncc(Br)cc2C1=O	none (no result: PERK inhibitor, NALP1 yeast inh, NLRP3 yeast inh, CR mimetic SO, Rce1 inhib)
CCN(CC)C(=O)C1=C(C)N(CCCN2CCCC2=O)C(=O)C(CC(=O)NCc2cccc3ccccc23)C1 (stereo unspecified)	none (no result: PERK inhibitor, NALP1 yeast inh, NLRP3 yeast inh, CR mimetic SO, Rce1 inhib)
NCCc1nnc(SCc2c(Cl)cccc2Cl)o1	NALP1 yeast inh 39, NLRP3 yeast inh 84 | NALP3 confirm 82 | Casp1-ASC yeast 83 | NALP3 retest 92
CC1(C)N=C(N)N=C(N)N1c1ccc(CCCCc2ccccc2)cc1	none (no result: PERK inhibitor, NALP1 yeast inh, NLRP3 yeast inh, CR mimetic SO, Rce1 inhib)
Cn1c(CNc2ccc(Cl)cc2)nc2ccccc21	none
O=C(Sc1cccc2cccnc12)c1ccccc1Br	NLRP3 yeast inh 66 (no result: PERK inhibitor) | NALP3 confirm 64
CC(=O)Nc1nc(C)c(CCCOc2ccc([N+](=O)[O-])cc2)c(=O)[nH]1	none
O=C(NCC(c1ccco1)N1CCN(c2ccccc2)CC1)C1CCCCC1 (stereo unspecified)	none (no result: PERK inhibitor, NALP1 yeast inh, NLRP3 yeast inh, CR mimetic SO, Rce1 inhib)
Cc1ccccc1Nc1nc(N)nc(COC(=O)c2ccc3c(c2)OCCO3)n1	none (no result: PERK inhibitor, NALP1 yeast inh, NLRP3 yeast inh, CR mimetic SO, Rce1 inhib)
CCOC(=O)NC(Nc1ccc(C)cn1)(C(F)(F)F)C(F)(F)F	none
O=c1cc(-c2ccccc2Cl)oc2ccc([N+](=O)[O-])c(O)c12	NLRP3 yeast inh 57 | NALP3 confirm 72 | Casp1-ASC yeast inactive | NALP3 retest 57
CCn1c2ccccc2c2cc(/C=N/n3cn[nH]c3=S)ccc21	NLRP3 yeast inh 67.9 | NALP3 confirm 74.4 | Casp1-ASC yeast 82.2 | NALP3 retest 62.9
O=C1NC(Cc2ccccc2)c2nc3ccc(F)cc3c(=O)n2-c2ncccc21 (stereo unspecified)	none (no result: PERK inhibitor, NALP1 yeast inh, NLRP3 yeast inh, CR mimetic SO, Rce1 inhib)
O=C(Oc1cc(=O)oc2c1c(=O)n1c3c(cccc23)CC1)c1ccc(F)cc1	NLRP3 yeast inh 57.9 | NALP3 confirm 73.8
O=C1CCC2c3[nH]c4ccccc4c3CCN12 (stereo unspecified)	none (no result: PERK inhibitor, NALP1 yeast inh, NLRP3 yeast inh, CR mimetic SO, Rce1 inhib)
CCCCCCCCCCCCCCCC[n+]1ccc(/C=N/O)cc1	NALP1 yeast inh 50, NLRP3 yeast inh 56 (no result: Rce1 inhib) | NALP3 confirm inactive
C=C(Cl)COc1ccc2c(CC)cc(=O)oc2c1	NLRP3 yeast inh 50.8 (no result: Rce1 inhib) | NALP3 confirm inactive | Casp1-ASC yeast 64.3 | NALP3 retest 56.4
CC1Oc2ccccc2N(Cc2ccccc2Cl)C1=O (stereo unspecified)	none | NALP3 confirm inactive
Fc1ccc(COc2ccc(Br)cc2CNCc2ccncc2)cc1	none
CSCc1cc(N(C)c2ccccc2)nc(-c2ccccn2)n1	NLRP3 yeast inh 67 (no result: PERK inhibitor) | NALP3 confirm 71 | Casp1-ASC yeast 74 | NALP3 retest 81
CCCNC(=O)c1cc2c3ccccc3n(C)c2s1	NLRP3 yeast inh 50.9 | NALP3 confirm 49.8 | Casp1-ASC yeast inactive | NALP3 retest inactive
